{"source": "the supplement of paper PMC11732987", "about": "“Enantioselective OTUD7B fragment discovery through chemoproteomics screening and high-throughput optimisation” (Communications Chemistry, 2025)", "test_in_all_cases": "log2 ratio of Biotin-Ahx-Ub-VS probe labelling (fragment/DMSO); higher = less target engagement (more negative = stronger competition), active = hit call of the paper (q ≤ 0.05, log2 ratio ≤ -1)", "details_in_all_cases": "compound concentration: 200 uM; treatment time: 3 h", "key": {"ALG13": {"biological_target": "T1, ALG13 (UniProt Q9NP73)", "T1 sequence (whole entry)": "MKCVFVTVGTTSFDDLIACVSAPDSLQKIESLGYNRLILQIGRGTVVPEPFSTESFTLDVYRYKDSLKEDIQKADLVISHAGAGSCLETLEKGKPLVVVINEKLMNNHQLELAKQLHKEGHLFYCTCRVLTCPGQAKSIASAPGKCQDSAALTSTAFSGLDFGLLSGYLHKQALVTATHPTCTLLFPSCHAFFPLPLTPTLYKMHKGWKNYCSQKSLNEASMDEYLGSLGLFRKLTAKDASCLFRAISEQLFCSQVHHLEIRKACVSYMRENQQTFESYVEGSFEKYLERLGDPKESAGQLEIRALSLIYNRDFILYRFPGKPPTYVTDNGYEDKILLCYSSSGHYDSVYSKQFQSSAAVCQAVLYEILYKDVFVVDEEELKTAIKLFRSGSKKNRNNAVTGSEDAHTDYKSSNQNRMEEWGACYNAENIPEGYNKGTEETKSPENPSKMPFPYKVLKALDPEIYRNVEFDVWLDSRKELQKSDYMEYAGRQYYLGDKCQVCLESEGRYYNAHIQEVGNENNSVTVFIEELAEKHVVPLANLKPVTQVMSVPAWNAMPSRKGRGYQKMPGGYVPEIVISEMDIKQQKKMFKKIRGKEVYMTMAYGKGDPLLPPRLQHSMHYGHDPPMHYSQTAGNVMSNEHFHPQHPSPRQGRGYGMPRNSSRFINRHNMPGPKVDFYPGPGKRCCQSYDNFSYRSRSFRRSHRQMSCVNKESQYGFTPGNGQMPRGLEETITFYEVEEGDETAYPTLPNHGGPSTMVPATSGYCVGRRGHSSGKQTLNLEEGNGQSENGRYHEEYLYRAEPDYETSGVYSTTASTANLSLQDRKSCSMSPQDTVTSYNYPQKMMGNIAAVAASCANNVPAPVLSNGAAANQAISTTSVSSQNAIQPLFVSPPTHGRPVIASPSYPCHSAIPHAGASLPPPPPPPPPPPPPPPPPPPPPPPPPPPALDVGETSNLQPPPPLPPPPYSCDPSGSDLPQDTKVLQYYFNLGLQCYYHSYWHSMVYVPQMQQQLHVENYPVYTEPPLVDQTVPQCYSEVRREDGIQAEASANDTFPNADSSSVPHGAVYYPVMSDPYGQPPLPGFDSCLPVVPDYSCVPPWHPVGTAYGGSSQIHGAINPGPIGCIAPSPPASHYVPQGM", "procedure,_shortened": "(§1)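 Labelling with Biotin-Ahx-Ub-VS (0.5 µM final, 1 h) followed a 3 h triplicate treatment of HEK293T lysate (495 µg per sample, Tris/CHAPS/IGEPAL buffer with protease inhibitors) with fragment at 200 µM or vehicle. Labelled DUBs were NeutrAvidin-enriched, digested with LysC and trypsin, and run by diaPASEF LC-MS/MS. The values, average log2 fragment/vehicle ratios by unpaired t-test, come from global-median-normalised Spectronaut label-free quantities. Proteins with ≥2 unique peptides were used.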"}, "ATXN3": {"biological_target": "ATXN3 (UniProt P54252)", "sequence (P54252 whole entry)": "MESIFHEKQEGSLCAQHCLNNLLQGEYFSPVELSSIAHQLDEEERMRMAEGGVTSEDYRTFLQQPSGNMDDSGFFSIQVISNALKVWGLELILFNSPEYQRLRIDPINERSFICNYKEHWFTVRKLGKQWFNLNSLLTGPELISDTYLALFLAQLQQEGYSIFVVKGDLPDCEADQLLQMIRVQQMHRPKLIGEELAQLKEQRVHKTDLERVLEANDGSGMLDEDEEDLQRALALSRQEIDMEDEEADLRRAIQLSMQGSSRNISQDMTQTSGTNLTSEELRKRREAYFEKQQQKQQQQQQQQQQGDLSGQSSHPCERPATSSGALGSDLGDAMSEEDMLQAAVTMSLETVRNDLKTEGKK", "procedure,_shortened": "as §1"}, "BAP1": {"biological_target": "T2, BAP1 (UniProt Q92560)", "T2 sequence (whole entry)": "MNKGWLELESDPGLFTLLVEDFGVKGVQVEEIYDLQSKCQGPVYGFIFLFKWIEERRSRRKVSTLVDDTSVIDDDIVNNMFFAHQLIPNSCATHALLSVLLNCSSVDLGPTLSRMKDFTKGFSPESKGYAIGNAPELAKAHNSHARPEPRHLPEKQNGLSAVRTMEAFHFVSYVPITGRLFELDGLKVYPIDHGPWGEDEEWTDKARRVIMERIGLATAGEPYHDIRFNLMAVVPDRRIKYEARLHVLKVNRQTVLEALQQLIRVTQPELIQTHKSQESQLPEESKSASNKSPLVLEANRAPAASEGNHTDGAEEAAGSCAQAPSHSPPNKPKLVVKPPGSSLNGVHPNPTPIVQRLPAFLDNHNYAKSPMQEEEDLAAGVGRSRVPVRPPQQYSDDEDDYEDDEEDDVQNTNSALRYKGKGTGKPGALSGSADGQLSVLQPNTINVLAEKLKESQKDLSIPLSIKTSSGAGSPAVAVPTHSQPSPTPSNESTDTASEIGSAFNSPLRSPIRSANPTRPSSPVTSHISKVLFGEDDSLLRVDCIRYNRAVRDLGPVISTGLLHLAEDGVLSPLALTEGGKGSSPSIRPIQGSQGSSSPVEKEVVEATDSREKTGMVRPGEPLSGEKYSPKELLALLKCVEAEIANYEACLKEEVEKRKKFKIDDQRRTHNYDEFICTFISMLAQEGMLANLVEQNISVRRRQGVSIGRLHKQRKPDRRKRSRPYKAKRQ", "procedure,_shortened": "as §1"}, "EIF3F": {"biological_target": "EIF3F (UniProt O00303)", "sequence (O00303 whole entry)": "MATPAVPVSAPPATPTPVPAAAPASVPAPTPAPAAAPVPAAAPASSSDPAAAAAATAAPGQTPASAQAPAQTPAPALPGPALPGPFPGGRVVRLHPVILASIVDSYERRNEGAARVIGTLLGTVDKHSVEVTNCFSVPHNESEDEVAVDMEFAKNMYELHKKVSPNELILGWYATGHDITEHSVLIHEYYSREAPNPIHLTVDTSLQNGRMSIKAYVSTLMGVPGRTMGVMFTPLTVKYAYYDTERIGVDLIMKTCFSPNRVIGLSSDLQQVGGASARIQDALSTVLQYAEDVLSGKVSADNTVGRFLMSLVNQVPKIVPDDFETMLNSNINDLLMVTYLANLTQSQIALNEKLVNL", "procedure,_shortened": "as §1"}, "EIF3H": {"biological_target": "EIF3H (UniProt O15372)", "sequence (O15372 whole entry)": "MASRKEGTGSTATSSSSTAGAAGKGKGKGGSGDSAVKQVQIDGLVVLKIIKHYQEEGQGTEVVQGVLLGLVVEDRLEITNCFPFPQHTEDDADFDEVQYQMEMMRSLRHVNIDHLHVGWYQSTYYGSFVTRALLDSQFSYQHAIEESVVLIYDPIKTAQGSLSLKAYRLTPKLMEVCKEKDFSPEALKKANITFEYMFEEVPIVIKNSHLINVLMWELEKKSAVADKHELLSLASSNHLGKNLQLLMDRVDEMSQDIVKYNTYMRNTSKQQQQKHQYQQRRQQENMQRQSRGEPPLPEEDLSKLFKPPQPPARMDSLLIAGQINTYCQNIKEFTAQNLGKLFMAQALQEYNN", "procedure,_shortened": "as §1"}, "FAM105A": {"biological_target": "T3, FAM105A (UniProt Q9NUU6)", "T3 sequence (whole entry)": "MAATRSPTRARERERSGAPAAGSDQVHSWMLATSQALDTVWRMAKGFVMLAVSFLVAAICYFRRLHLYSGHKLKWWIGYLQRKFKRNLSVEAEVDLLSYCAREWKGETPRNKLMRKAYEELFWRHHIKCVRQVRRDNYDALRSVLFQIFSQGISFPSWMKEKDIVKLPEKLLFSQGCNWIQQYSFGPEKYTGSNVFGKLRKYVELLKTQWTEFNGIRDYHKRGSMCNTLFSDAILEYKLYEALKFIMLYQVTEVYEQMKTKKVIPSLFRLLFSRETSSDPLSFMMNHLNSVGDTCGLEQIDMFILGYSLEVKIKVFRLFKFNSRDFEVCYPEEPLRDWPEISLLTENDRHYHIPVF", "procedure,_shortened": "as §1"}, "OTUB1": {"biological_target": "OTUB1 (UniProt Q96FW1)", "sequence (Q96FW1 whole entry)": "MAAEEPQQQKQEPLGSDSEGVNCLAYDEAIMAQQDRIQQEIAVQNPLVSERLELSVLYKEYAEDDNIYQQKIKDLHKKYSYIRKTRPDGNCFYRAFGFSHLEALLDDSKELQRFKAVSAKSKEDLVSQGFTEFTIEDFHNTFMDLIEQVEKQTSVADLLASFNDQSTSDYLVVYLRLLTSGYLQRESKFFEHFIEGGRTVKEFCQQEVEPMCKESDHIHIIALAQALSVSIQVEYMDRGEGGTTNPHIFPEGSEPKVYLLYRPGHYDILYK", "procedure,_shortened": "as §1"}, "OTUD4": {"biological_target": "T4, OTUD4 (UniProt Q01804)", "T4 sequence (whole entry)": "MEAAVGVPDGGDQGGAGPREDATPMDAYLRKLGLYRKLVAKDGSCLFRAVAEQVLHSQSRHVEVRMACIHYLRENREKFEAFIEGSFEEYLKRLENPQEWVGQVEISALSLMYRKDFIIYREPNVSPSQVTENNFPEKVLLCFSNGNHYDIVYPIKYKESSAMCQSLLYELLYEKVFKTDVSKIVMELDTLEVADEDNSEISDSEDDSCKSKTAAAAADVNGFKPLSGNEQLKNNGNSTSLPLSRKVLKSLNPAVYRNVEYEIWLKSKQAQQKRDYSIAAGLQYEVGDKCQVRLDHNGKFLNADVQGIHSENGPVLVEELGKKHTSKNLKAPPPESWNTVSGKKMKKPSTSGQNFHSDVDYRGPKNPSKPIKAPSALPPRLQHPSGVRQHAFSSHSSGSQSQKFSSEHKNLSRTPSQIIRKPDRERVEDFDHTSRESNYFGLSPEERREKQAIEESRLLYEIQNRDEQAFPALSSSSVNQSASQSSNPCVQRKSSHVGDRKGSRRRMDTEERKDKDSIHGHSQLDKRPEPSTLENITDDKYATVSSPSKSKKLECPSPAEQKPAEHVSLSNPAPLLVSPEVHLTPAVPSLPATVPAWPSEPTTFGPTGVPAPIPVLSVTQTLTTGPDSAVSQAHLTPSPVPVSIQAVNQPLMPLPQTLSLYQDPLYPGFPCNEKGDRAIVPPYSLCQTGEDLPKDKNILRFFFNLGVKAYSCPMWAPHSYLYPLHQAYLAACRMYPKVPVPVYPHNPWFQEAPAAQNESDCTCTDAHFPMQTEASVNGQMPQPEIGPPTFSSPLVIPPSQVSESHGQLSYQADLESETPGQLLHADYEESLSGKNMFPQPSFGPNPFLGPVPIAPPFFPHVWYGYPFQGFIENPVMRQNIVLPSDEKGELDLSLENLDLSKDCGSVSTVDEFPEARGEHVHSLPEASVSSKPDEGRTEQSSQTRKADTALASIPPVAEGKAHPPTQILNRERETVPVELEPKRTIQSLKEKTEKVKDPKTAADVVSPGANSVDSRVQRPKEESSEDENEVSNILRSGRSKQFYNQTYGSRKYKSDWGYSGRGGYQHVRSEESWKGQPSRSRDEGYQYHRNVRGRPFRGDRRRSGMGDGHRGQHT", "procedure,_shortened": "as §1"}, "OTUD5": {"biological_target": "T5, OTUD5 (UniProt Q96G74)", "T5 sequence (whole entry)": "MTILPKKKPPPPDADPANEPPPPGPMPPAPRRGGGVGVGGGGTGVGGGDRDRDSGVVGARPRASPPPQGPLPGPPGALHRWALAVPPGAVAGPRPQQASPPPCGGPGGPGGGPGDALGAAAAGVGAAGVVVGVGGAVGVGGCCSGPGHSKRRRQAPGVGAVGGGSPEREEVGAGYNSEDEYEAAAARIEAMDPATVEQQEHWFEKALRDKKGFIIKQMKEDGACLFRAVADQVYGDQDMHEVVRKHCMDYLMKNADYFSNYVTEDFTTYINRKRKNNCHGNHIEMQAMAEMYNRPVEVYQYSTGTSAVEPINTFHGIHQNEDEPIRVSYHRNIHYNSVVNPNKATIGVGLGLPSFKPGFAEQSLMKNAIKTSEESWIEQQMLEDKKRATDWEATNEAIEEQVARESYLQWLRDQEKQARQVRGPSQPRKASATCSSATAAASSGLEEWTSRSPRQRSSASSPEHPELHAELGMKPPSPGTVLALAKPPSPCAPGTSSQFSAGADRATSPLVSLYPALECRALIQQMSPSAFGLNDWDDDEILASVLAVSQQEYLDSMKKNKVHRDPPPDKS", "procedure,_shortened": "as §1"}}, "note": "Unmarked numbers belong to inactive results.", "data": [{"smiles": "COc1cccc(CN(C)C(=O)CCl)c1", "values": [{"measurement": "log2 ratio of Biotin-Ahx-Ub-VS probe labelling", "setting": "ALG13", "result": -0.0162}, {"measurement": "log2 ratio of Biotin-Ahx-Ub-VS probe labelling", "setting": "ATXN3", "result": -0.781}, {"measurement": "log2 ratio of Biotin-Ahx-Ub-VS probe labelling", "setting": "BAP1", "result": "-2.68 (active)"}, {"measurement": "log2 ratio of Biotin-Ahx-Ub-VS probe labelling", "setting": "EIF3F", "result": 0.0528}, {"measurement": "log2 ratio of Biotin-Ahx-Ub-VS probe labelling", "setting": "EIF3H", "result": -0.0896}, {"measurement": "log2 ratio of Biotin-Ahx-Ub-VS probe labelling", "setting": "FAM105A", "result": -0.419}, {"measurement": "log2 ratio of Biotin-Ahx-Ub-VS probe labelling", "setting": "OTUB1", "result": 0.00861}, {"measurement": "log2 ratio of Biotin-Ahx-Ub-VS probe labelling", "setting": "OTUD4", "result": -0.462}, {"measurement": "log2 ratio of Biotin-Ahx-Ub-VS probe labelling", "setting": "OTUD5", "result": -0.999}]}]}
